For 20 molecules, growth inhibition results are on record in PubChem BioAssay (NCI).

Assay [1] can be described thus: NCI Yeast Anticancer Drug Screen. Data for the rad50 strain (AID 155).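 Note: 0% = growth of vehicle-only cultures of the same strain.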 The conditions noted are these: S. cerevisiae rad50 strain growth inhibition; at 50.0 µM; stronger effect = higher value. The gist of the method: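 DNA repair mutant yeast, compound exposure, growth read-out; inhibition is taken relative to vehicle.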
The nature of assay [2]: NCI Yeast Anticancer Drug Screen. Data for the mec2-1 strain (AID 157). The conditions noted are these: S. cerevisiae mec2-1 strain, at 50.0 µM, stronger effect = higher value. The gist of the method:
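Growth inhibition is read against vehicle-treated controls after compound exposure of the mec2-1 yeast strain, which is defective in DNA damage repair or cell cycle control.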

Assay [3] can be described thus: NCI Yeast Anticancer Drug Screen. Data for the sgs1 mgt1 strain (AID 161).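 Note: 0% = growth of cultures given vehicle only.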 As to conditions: S. cerevisiae sgs1 mgt1 strain, at 50.0 µM, stronger effect = higher value. The procedure, abridged:
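This yeast growth screen uses a strain with defined DNA-repair lesions; compound-treated growth is compared with vehicle-treated growth.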

Assay [4] in a line: NCI Yeast Anticancer Drug Screen. Data for the cln2 rad14 strain (AID 165).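 Note: 0% = growth equal to vehicle treated cultures.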 The conditions noted are these: S. cerevisiae cln2 rad14 strain, at 50.0 µM, stronger effect = higher value. The procedure, abridged: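 Growth inhibition, relative to vehicle-treated controls, is the read-out. The test organism is a yeast strain with defined genetic alterations, cln2 rad14.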
Assay [5] is described as follows: NCI Yeast Anticancer Drug Screen. Data for the bub3 strain (AID 167). As to conditions: S. cerevisiae bub3 mutant strain, at 50.0 µM, stronger effect = higher value. The gist of the method:
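In this screen, a yeast mutant lacking normal mitotic checkpoint function is challenged with compound. Relative growth versus vehicle gives the inhibition value.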

Assay [6] can be described thus: NCI Yeast Anticancer Drug Screen. Data for the mlh1 rad18 strain (AID 175). As to conditions: S. cerevisiae mlh1 rad18 strain growth inhibition; at 50.0 µM; stronger effect = higher value. The procedure, abridged: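 Cells of a genetically altered yeast strain, deficient in DNA damage repair, were treated with compound. Their growth was then compared with that of vehicle-treated cultures to give inhibition.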

About 79,000 compounds went through this panel and 15% of them were active in at least one assay; those are over-represented in the sample as a whole. Values without a mark were called inactive. Activity calls are given as the source filed them. Cut-off read from the data, not from the text of the source: active = growth inhibition above about 70%; inactive = the rest.

In the case of `CCOC(=O)C1(C(=O)OCC)CSC1`, the growth inhibition in assay [1] was -16.6%; in assay [2], -5.45%; in assay [3] it was -17.1%; in assay [4], 3.85%; in assay [5] it was -17.8%; in assay [6] it was -22.3%.

As to `C=C1C(=O)O[C@H]2C[C@@H]1C(=O)CC(C)CCCC(C)=CCC[C@@]2(C)O` (stereo not given in full), the growth inhibition in assay [1] is 24.4%; in assay [2], 7.65%; in assay [3], 15.2%; in assay [4], 11.2%; in assay [5], -0.1%; in assay [6], -49.4%.

Consider `CCOC(=O)c1cc2c(cn1)[nH]c1cccc(N)c12`, for which the growth inhibition in assay [1] is -10.3%; in assay [2], -39.5%; in assay [3] it was 7.05%; in assay [4], 5.85%; in assay [5], -3.5%; in assay [6], -9.55%.

Regarding `CCNC(=S)Nc1ccc(Cl)cc1`, the growth inhibition in assay [1] is 27.2%; in assay [2] it was 40.4%; in assay [3] it was 39%; in assay [4], -6.1%; in assay [5], 53.4%; in assay [6] it was 35.8%.

Turning to `S=C(c1ccccc1Cl)N1CCOCC1`, the growth inhibition in assay [1] was 18.2%; in assay [2], -22.2%; in assay [3], 14.7%; in assay [4], 17.1%; in assay [5], 20.1%; in assay [6] it was 13.8%.

`CCC(C)(O)c1cn(-c2cccc(S(=O)(=O)O)c2)nn1` (stereo not given): the growth inhibition in assay [1] was -9.3%; in assay [2] it was -10.2%; in assay [3] it was -8.05%; in assay [4], 5.95%; in assay [5], -8.65%; in assay [6] it was -8.35%.

As to `CC(C)(C)c1ccc(C(=O)NCSCC(NC(=O)CCC(N)C(=O)O)C(=O)NCC(=O)O)cc1` (stereo not given), the growth inhibition is -10.4% in assay [1]; 1% in assay [2]; -10.7% in assay [3]; -7.75% in assay [4]; 0.85% in assay [5]; 14.8% in assay [6].

With `CCC(C(=O)O)c1cccc2c(C)ccc(C)c12` (stereo not given), the growth inhibition in assay [1] was 8.25%; in assay [2], 3.55%; in assay [3], 21.4%; in assay [4] it was 23.2%; in assay [5], 7.7%; in assay [6] it was 8.15%.

`Brc1cc(Br)cc(-c2nnc(-c3ccc4ccccc4c3)o2)c1`: the growth inhibition is -3.5% in assay [1]; -20.8% in assay [2]; -2.45% in assay [3]; 3.25% in assay [4]; 3% in assay [5]; 4.55% in assay [6].

Consider `CCOC(=O)C(O)C(O)C(O)C(O)C(=O)OCC` (stereo not given), for which the growth inhibition was 5.6% in assay [1]; -8.15% in assay [2]; 1.9% in assay [3]; -2.35% in assay [4]; -7.7% in assay [5]; -8.75% in assay [6].

As for `Cc1cc(C)c([N+](=O)[O-])c(N)n1`, the growth inhibition in assay [1] is 8.45%; in assay [2], -6.6%; in assay [3] it was -5.85%; in assay [4], -52%; in assay [5], 1.2%; in assay [6] it was -12.1%.

On to `CN(C)C1=CC(=S)NC2CCCCC12` (stereo not given), for which the growth inhibition in assay [1] is 4.1%; in assay [2] it was -4.7%; in assay [3], 10.6%; in assay [4] it was 2.05%; in assay [5] it was -10.1%; in assay [6], 22.1%.

With `CCOC(OCC)N(C)C`, the growth inhibition is -14.9% in assay [1]; -5.25% in assay [2]; -3.05% in assay [3]; -4.8% in assay [4]; -5.5% in assay [5]; -26.8% in assay [6].

For `N#CCOS(=O)(=O)O`, the growth inhibition in assay [1] is -0.6%; in assay [2] it was 0.45%; in assay [3] it was -1.4%; in assay [4] it was -6.7%; in assay [5] it was -3.25%; in assay [6] it was -1%.

For `S=c1nc(-c2cccnc2)[nH][nH]1`, the growth inhibition was 1.6% in assay [1]; 0.5% in assay [2]; 0.7% in assay [3]; 0.8% in assay [4]; 1.55% in assay [5]; 3.85% in assay [6].

Consider `[Cl][Bi]([O]c1ccccn1)[O]c1ccccn1`, for which the growth inhibition in assay [1] is 9.9%; in assay [2], -1.55%; in assay [3], -13.4%; in assay [4] it was 17.4%; in assay [5], 28.6%; in assay [6] it was -25.8%.

Turning to `CC(C)(C)CC(CC(C)(C)C)C(=O)O`, the growth inhibition in assay [1] was 28.9%; in assay [2], -1.2%; in assay [3], -3.5%; in assay [4], 1.85%; in assay [5], 4.05%; in assay [6], 21.3%.

As to `O=C1C(c2cnc3c(n2)CCC=C3)=C(O)c2ccccc21`, the growth inhibition in assay [1] was -1.15%; in assay [2], -7.8%; in assay [3] it was -6.6%; in assay [4], -84.2%; in assay [5], -16.7%; in assay [6] it was -0.65%.

With `CCN(CC)C(=O)CCn1ccc(=O)[nH]c1=O`, the growth inhibition in assay [1] was -52.4%; in assay [2], -33.4%; in assay [3] it was -25.8%; in assay [4] it was 9.55%; in assay [5], -2.75%; in assay [6] it was -5.35%.

As for `O=C(NC1=C(Cl)C(=O)c2ccccc2C1=O)C(=O)c1c(O)c2ccccc2oc1=O`, the growth inhibition in assay [1] is 83.5% (active); in assay [2], 85.8% (active); in assay [3], 87.8% (active); in assay [4], 84.2% (active); in assay [5], 84.6% (active); in assay [6], 91.3% (active).
